Bioassay records: PubChem BioAssay, several laboratories
BoNT-A LC inh2 – inhibitors of Botulinum neurotoxin A light chain protease; multiplex microsphere protease substrate cleavage, flow cytometry; inhibition, % at 10 µM; 360,000 compounds, 0.17% hits; also: plate controls were buffer without enzyme for full effect and enzyme alone for no effect
Mtb FBA inh – Mtb fructose-bisphosphate aldolase inhibition; 360,000 compounds, 2.3% hits; purified M. tuberculosis FBA, fluorescence read-out; P9WQA3; AID 588726; inhibition, % at 1 µM; in the data active = inhibition above about 27%;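 also: 0% = vehicle and 100% = reference inhibitor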
Anthrax LF inh2 – inhibitors of Bacillus anthracis lethal factor protease; 360,000 compounds, 0.12% hits; multiplex microsphere protease cleavage assay, LF; inhibition, % at 10 µM; AID 588501; P15917; also: plate controls were buffer without enzyme for full effect and enzyme alone for no effect
GDH-TPI counter – counter-screen for M. tuberculosis FBA inhibitors: GDH-TPI coupled enzymes. GDH-TPI coupled enzyme counterscreen, NADH absorbance. 360,000 compounds, 1.2% hits. inhibition, % at 4.8 µM; in the data active = inhibition above about 30%;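 also: 0% = DMSO wells and 100% = wells lacking the enzyme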
BoNT F protease – BoNT F light chain protease inhibition | Multiplex microsphere protease cleavage assay, flow cytometry | 360,000 compounds, 0.22% hits | AID 588497 | inhibition, % at 10 µM; in the data active = inhibition above about 35%, passing the limit was not always enough; inconclusive = no clear call, values can overlap the other calls; also: plate controls were buffer without enzyme for full effect and enzyme alone for no effect
Bead autofluor – counter-screen for toxin protease inhibitors: compound fluorescence; 360,000 compounds, 3.1% hits; AID 624483; fluorescence intensity (no concentration beside the values); compound autofluorescence counterscreen, microsphere flow cytometry; stronger effect = higher value; in the data active = fluorescence intensity above about 16000; inconclusive = no clear call, values can overlap the other calls
The depositor's hits bear a star; ? = inconclusive; . = not tested or not shown; + = active, no number. An excerpt weighted towards active compounds, which were near 6.7% of everything screened. Rule as the data show it, unless noted: active = inhibition above about 30%; inconclusive = no clear call, values can overlap the other calls; inactive = below that.

SMILES	BoNT-A LC inh2	Mtb FBA inh	Anthrax LF inh2	GDH-TPI counter	BoNT F protease	Bead autofluor
Cc1n[nH]c(=S)n1/N=C/c1ccc(-c2ccc(Cl)cc2)o1	-10	1	-12	19	?	6103
COc1ccc(CC(=O)Nc2c3c(nn2-c2cccc(C)c2C)CS(=O)C3)cc1OC (stereo not drawn)	0	1	1	10	4	3098
O=S(=O)(Nc1ccccc1)c1ccc(-c2cnc(C3CC3)o2)cc1	0	18	-2	6	2	5356
Cc1cc(-c2nc3cc(F)ccc3s2)ccc1N	0	.	-7	38*	-2	3274
CNC(=O)CSc1nnc(COc2ccc(Cl)cc2)n1CCOC	2	3	1	2	4	22197*
O=C(Nc1cccc(-c2cn3cccnc3n2)c1)c1ccc2c(c1)OCO2	?	134*	-5	17	12	19449*
CCc1nc(SCc2cc(Cl)ccc2OC)n[nH]1	-4	0	0	6	-8	17236*
COc1ccc(C)cc1NC(=O)CSc1nnc(CC(=O)Nc2cccc(C(F)(F)F)c2)n1C	0	0	-2	0	-5	7882
COc1ccc(Nc2cc(C(=O)NCCCN3CCOCC3)c3ccccc3n2)cc1	-2	1	-3	4	-3	6335
Cc1cc(N2CCN(c3ccccc3)CC2)n2c(n1)nc1ccccc12	?	2	2	21	8	23762*
Cc1cc(C)cc(SCc2noc(C(=O)NCCN(C)C)c2C(=O)NCCN(C)C)c1	-1	1	2	-2	-1	3016
Cc1ccc(CNc2ncc(-c3ccc4c(c3)OCO4)n2C)cc1	1	1	-4	-2	1	22743*
CC(C)CNc1ncnc2c1ncn2[C@H]1CN(Cc2ccc(F)cc2)C[C@@H](CO)O1	0	4	3	6	0	3598
Cc1ccc(SCC(=O)Nc2ccc(-c3nnc(-c4ccco4)o3)cc2)cc1	0	1	2	31*	2	3447
O=C(CNC(=O)c1cccc(F)c1)N/N=C/c1ccc(O)c([N+](=O)[O-])c1	0	-4	1	22	1	2378
Cc1ccccc1NC1=NC(=S)N(CC(N)=O)C12CCOC(C)(C)C2 (stereo not drawn)	-2	2	13	1	45*	3102
COc1ccc(Cl)cc1NC(=O)CSC1=NN2CCCC(=O)N=C2S1	0	-1	0	1	8	6025
Cc1ccc(Nc2nnc(C3C(=O)N(C)C4(C)CC3c3cc(Br)ccc3O4)s2)cc1 (stereo not drawn)	0	-1	1	5	-4	2107
CNc1nnc(-c2ccc(N(C)C)cc2)s1	?	+	-5	46*	-26	9908
C(#Cc1ccc(C#CCN2CCOCC2)cc1)CN1CCOCC1	-2	0	-2	10	-3	17459*
COC(=O)CN1C(=O)C2(OCCCO2)c2ccccc21	0	1	2	2	-2	11925
COc1ccc(OCC(=O)N2CCN(C(=O)c3ccccc3)CC2)cc1	0	6	-1	-12	-14	2863
O=c1c2c3nc4ccccc4nc3n(/N=C/c3ccccn3)c2ncn1-c1ccccc1	-7	2	-2	16	?	3273
COC(=O)COc1ccc(S(=O)(=O)N2CCCCCC2)cc1C	-4	3	-11	-2	-16	3591
CC(C)c1nnc(NC(=O)CC(C)c2ccccc2)s1 (stereo not drawn)	1	-1	9	-2	-9	3517
SMILES	BoNT-A LC inh2	Mtb FBA inh	Anthrax LF inh2	GDH-TPI counter	BoNT F protease	Bead autofluor
COC(=O)[C@@H](NC(=O)NCc1cccs1)C(C)C	3	-1	-5	-3	-1	18068*
CS(=O)(=O)NCc1ccc(C(=O)NCCOc2ccccc2)cc1	17	-1	-18	-6	21	17640*
CC(C)CNC(=O)C1C2C=CC(C2)C1C(=O)O (stereo not drawn)	?	-2	3	-6	-2	20356*
O=C(C1=C(O)C(=O)N(CCN2CCOCC2)C1c1cccc(Br)c1)c1cc2ccccc2o1 (stereo not drawn)	0	134*	-1	10	0	5688
CCOc1cc(C(=O)N2CCN(c3ccc(C(C)=O)cc3)CC2)cc(OCC)c1OCC	-1	1	-5	31*	-17	11299
Cc1ccc(C)c(N2CN(Cc3cccnc3)CNC2=S)c1	1	1	-4	-10	5	9694
